# Source: the supplement of paper PMC11001985
# Compound: C#CCNC(=O)CCSSCCC(=O)NCCc1ccc(C=O)c(C=O)c1
# Assay: lysine labeling ratio R10:1 (500 µM / 50 µM probe), SILAC-ABPP in living cells; higher = lower intrinsic lysine reactivity toward the probe, active = 2 or less
# Conditions: HeLa; probe concentrations 500 vs 50 µM
# Summary of the method: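 SILAC light and heavy living HeLa cells in PBS at room temperature were labelled with 50 µM or 500 µM of an alkyne-tagged, disulfide-linked lysine probe, with forward and reverse label swaps. Mixed lysates were clicked to biotin-azide, trypsin-digested, captured on neutravidin, DTT-released, alkylated and analysed by LC-MS/MS on a TIMS-TOF Pro. R is the filtered median high-probe/low-probe MS1 peptide ratio per lysine, then the median across forward and reverse replicates. Ratios are capped at 20.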
# Sequence of UniProt P08069 (P08069 whole entry, looked up): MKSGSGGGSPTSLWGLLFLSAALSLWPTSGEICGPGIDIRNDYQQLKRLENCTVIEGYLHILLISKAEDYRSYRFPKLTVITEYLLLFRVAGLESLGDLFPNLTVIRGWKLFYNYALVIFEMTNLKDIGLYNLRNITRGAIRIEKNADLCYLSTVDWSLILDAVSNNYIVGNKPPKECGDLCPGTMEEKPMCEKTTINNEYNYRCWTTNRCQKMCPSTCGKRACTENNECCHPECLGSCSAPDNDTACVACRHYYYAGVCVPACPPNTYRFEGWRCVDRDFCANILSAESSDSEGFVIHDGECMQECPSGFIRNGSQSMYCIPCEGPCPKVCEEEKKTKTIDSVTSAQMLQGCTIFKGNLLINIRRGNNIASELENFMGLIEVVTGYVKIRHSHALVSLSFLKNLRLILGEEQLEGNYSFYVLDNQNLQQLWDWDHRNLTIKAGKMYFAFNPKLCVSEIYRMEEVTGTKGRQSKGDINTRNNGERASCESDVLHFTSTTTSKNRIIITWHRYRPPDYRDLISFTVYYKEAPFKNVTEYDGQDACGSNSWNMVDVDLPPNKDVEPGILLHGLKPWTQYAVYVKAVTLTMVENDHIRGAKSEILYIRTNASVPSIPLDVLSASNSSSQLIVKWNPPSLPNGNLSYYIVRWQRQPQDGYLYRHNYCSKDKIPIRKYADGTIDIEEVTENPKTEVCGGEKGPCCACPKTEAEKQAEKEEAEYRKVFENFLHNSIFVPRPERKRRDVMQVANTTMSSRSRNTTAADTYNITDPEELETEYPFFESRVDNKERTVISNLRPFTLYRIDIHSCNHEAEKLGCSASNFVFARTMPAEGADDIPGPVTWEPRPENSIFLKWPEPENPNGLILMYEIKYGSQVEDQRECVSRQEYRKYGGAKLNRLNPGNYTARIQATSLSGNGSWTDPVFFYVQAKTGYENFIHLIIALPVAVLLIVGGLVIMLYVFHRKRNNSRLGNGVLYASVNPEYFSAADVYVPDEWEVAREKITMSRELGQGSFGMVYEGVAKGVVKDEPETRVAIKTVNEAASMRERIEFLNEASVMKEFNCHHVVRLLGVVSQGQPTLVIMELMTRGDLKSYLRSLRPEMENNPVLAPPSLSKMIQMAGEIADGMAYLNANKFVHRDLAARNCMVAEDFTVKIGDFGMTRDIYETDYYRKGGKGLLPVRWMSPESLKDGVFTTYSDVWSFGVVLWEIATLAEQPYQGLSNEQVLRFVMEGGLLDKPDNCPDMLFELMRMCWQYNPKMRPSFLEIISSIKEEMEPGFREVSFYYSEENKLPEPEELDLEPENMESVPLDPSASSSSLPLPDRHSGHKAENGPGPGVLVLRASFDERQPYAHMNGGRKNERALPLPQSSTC
# Sequence of UniProt P78371 (P78371 whole entry): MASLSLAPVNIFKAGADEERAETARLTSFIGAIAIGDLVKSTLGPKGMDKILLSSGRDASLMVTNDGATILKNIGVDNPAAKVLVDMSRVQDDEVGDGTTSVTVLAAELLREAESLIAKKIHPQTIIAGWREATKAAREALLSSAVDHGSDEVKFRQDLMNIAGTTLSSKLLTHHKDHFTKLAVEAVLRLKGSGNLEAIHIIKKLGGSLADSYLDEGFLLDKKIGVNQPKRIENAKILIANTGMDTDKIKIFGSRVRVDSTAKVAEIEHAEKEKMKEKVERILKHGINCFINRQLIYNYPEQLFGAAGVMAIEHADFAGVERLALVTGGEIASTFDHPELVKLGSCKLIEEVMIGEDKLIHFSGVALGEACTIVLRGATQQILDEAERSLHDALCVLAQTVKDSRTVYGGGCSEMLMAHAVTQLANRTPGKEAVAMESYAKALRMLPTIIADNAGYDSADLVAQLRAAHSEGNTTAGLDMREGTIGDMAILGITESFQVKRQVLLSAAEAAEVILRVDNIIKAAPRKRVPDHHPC
# Sequence of UniProt P05556 (P05556 whole entry): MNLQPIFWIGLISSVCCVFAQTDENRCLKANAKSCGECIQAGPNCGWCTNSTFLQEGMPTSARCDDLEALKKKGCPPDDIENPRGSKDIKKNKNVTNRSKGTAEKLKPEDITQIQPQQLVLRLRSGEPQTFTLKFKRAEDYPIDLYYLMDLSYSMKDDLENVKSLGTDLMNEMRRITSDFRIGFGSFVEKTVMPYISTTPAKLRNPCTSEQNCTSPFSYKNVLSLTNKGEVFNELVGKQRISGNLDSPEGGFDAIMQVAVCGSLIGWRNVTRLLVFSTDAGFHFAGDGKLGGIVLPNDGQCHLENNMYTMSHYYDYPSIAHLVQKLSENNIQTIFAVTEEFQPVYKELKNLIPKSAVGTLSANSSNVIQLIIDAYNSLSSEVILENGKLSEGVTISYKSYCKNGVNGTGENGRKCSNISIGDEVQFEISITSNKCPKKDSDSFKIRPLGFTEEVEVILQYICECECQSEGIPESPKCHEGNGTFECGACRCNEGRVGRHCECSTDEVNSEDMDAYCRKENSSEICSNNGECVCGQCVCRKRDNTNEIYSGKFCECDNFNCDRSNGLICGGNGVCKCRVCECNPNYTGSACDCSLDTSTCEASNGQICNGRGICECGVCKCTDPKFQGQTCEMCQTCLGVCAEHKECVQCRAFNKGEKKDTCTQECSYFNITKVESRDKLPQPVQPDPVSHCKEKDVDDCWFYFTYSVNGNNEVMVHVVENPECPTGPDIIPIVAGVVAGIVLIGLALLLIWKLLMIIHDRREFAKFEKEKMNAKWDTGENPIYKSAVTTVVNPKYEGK
# Sequence of UniProt P16949 (P16949 whole entry): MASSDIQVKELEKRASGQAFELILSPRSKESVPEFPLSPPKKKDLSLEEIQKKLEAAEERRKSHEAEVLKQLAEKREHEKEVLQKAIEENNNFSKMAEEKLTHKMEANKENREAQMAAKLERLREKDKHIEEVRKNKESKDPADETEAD
# Sequence of UniProt P10586 (P10586 whole entry): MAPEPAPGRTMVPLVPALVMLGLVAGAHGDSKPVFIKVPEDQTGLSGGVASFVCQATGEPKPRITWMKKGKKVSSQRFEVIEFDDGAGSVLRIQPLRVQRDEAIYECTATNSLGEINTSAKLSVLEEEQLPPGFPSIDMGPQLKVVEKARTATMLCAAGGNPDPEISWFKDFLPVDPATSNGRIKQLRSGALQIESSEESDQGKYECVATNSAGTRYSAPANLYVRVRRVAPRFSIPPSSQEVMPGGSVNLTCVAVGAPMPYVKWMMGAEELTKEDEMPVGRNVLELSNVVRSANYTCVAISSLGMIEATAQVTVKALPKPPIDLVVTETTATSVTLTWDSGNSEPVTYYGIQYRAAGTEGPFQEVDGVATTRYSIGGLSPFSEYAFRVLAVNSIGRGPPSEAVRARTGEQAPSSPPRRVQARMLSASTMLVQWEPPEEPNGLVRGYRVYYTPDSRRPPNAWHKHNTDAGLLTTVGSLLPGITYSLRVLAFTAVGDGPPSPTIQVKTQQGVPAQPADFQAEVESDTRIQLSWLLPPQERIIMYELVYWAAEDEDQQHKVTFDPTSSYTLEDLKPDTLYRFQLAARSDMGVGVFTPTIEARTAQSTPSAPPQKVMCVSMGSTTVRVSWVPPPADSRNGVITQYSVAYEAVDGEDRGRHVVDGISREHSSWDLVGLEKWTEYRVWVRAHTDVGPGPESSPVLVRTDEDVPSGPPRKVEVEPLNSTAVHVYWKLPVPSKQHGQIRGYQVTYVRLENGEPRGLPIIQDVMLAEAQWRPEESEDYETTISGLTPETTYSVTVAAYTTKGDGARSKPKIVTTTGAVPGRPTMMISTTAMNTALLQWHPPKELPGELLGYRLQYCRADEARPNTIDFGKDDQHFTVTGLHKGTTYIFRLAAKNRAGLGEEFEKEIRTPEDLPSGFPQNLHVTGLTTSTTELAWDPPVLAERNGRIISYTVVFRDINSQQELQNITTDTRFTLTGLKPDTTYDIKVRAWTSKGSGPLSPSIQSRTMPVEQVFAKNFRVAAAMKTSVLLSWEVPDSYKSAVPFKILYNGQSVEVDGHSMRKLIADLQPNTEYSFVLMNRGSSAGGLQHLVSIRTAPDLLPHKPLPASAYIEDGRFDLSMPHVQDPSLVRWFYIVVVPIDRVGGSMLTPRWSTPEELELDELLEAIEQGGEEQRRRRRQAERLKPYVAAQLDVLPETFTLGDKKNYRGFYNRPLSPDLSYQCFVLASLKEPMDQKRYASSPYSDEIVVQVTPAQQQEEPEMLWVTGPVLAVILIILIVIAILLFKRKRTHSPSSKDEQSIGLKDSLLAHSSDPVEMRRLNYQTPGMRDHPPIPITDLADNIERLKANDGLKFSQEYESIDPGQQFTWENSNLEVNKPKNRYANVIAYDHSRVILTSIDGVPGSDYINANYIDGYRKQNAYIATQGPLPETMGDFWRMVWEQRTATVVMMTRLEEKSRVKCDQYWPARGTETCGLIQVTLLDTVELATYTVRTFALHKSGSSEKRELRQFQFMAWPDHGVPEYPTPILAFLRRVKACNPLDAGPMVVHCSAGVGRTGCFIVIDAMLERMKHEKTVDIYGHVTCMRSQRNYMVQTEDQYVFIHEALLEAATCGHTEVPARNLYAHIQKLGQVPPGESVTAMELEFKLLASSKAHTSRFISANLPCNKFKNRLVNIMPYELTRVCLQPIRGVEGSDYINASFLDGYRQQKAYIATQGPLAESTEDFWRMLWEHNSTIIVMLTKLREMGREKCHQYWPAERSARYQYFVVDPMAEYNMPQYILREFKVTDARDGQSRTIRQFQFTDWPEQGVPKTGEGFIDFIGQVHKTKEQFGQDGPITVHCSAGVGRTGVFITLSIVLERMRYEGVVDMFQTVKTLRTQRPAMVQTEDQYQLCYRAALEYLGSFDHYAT
# Sequence of UniProt O43633 (O43633 whole entry): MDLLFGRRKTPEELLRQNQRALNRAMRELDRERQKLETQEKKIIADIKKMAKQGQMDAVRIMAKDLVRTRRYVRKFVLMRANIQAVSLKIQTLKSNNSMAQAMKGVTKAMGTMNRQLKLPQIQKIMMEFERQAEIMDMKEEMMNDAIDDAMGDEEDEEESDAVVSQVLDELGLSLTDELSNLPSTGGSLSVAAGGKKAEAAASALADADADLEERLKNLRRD
row,Target,lysine labeling ratio R10:1
1,ITGB1 (lysine site: K575) (UniProt P05556),3.24 (inactive)
2,PTPRF (lysine site: K906) (UniProt P10586),4.94 (inactive)
3,CCT2 (lysine site: K135) (UniProt P78371),2.8 (inactive)
4,PLOD2 (lysine site: K89) (UniProt O00469),1.37 (active)
5,KRT18 (lysine site: K118) (UniProt P05783),6.22 (inactive)
6,CHMP2A (lysine site: K64) (UniProt O43633),5.72 (inactive)
7,EZR (lysine site: K344) (UniProt P15311),7.1 (inactive)
8,STMN1 (lysine site: K126) (UniProt P16949),2.8 (inactive)
9,CSE1L (lysine site: K158) (UniProt P55060),3.34 (inactive)
10,UniProt Q16363 (lysine site: K518),2.09 (inactive)
11,UniProt P62701 (lysine site: K233),4.48 (inactive)
12,FLNB (lysine site: K2088) (UniProt O75369),2.27 (inactive)
13,IGF1R (lysine site: K665) (UniProt P08069),1.28 (active)
14,IGSF3 (lysine site: K279) (UniProt O75054),2.5 (inactive)
15,FAT1 (lysine site: K369) (UniProt Q14517),1.01 (active)
16,PTPRJ (lysine site: K202) (UniProt Q12913),2.9 (inactive)
17,EHD1 (lysine site: K220) (UniProt Q9H4M9),4.05 (inactive)
